About 79,000 compounds went through this panel and 15% of them were active in at least one assay; those are over-represented in the sample as a whole. The source made the active and inactive calls. Cut-off read from the data, not from the text of the source: active = growth inhibition above about 70%; inactive = the rest.
What was measured:
[1] = NCI Yeast Anticancer Drug Screen. Data for the rad50 strain (AID 155);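 note: 0% = growth of vehicle-only cultures of the same strain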; conditions: S. cerevisiae rad50 strain growth inhibition; at 50.0 µM; hits give high values
Procedure, shortened: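 Cells are treated with compound, grown, and their growth is then scored against vehicle-only cultures of the same repair-deficient yeast strain.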

[2] = NCI Yeast Anticancer Drug Screen. Data for the mec2-1 strain (AID 157); conditions: S. cerevisiae mec2-1 strain, at 50.0 µM, hits give high values
Procedure, shortened: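 Using mec2-1 yeast: add compound, measure growth, express inhibition versus vehicle-treated cultures.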

[3] = NCI Yeast Anticancer Drug Screen. Data for the sgs1 mgt1 strain (AID 161);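 note: 0% = growth of cultures given vehicle only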; conditions: S. cerevisiae sgs1 mgt1 strain, at 50.0 µM, hits give high values
Procedure, shortened: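 Growth of a repair-deficient yeast mutant was monitored after compound treatment and expressed as inhibition relative to vehicle-treated cultures.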

[4] = NCI Yeast Anticancer Drug Screen. Data for the cln2 rad14 strain (AID 165);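 note: 0% = growth equal to vehicle treated cultures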; conditions: S. cerevisiae cln2 rad14 strain, at 50.0 µM, hits give high values
Procedure, shortened: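 Yeast strain cln2 rad14, bearing defects in cell cycle control and DNA repair, serves as the test system; values reflect growth inhibition compared with vehicle.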

[5] = NCI Yeast Anticancer Drug Screen. Data for the bub3 strain (AID 167); conditions: S. cerevisiae bub3 mutant strain, at 50.0 µM, hits give high values
Procedure, shortened: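 Part of a panel of yeast mutants defective in DNA damage repair or cell cycle regulation. Each strain is grown with compound, and inhibition is calculated relative to solvent-treated cultures.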

[6] = NCI Yeast Anticancer Drug Screen. Data for the mlh1 rad18 strain (AID 175); conditions: S. cerevisiae mlh1 rad18 strain growth inhibition; at 50.0 µM; hits give high values
Procedure, shortened: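 Steps: expose repair-defective yeast to compound; measure growth; express inhibition against vehicle-treated controls.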

Measured: growth inhibition

c1csc(-c2nccc3ccccc23)c1
inactive: [1] 1.6% | [2] 2.3% | [3] -19.2% | [4] 2.2% | [5] 7.7% | [6] 10.6%

CC(=O)NC(CSCC(=O)c1ccccc1)C(=O)O (stereo unspecified)
inactive: [1] -12.6% | [2] -8% | [3] -10.3% | [4] -6.05% | [5] -18.8% | [6] -3.5%

Nc1ncnc2c1ncn2C1CCC(CP(=O)(O)O)C1 (stereo unspecified)
inactive: [1] -6.85% | [2] -25.4% | [3] -23.4% | [4] -29.4% | [5] -5.45% | [6] -0.1%

C=C1C[C@]23CC[C@@H]4C(CO)(CO)CC(=O)C[C@]4(C)[C@@H]2C(O)C[C@H]1C3 (stereo partly specified)
inactive: [1] 30.6% | [2] 17.9% | [3] 17.8% | [4] -5.05% | [5] 7.05% | [6] 30.9%

O=C(O)CCBr
inactive: [1] 8.1% | [2] -10.1% | [3] 44.5% | [4] 0% | [5] 6.5% | [6] 43.8%

CCOCCOCCOC(=O)C(C)O (stereo unspecified)
inactive: [1] 14.7% | [2] 7.1% | [3] 2.25% | [4] 6.55% | [5] -18.6% | [6] -3.4%

CC(=O)c1c(-c2ccc(Cl)cc2)c(-c2ccc(Cl)cc2)nn(CCN)c1=O
inactive: [1] 38.1% | [2] 15.2% | [3] 29.2% | [4] 24.6% | [5] 42.7%
active: [6] 93%

C/C(CC(=O)Nc1ccc(Cl)c(Cl)c1)=N/NC(=O)C[N+](C)(C)C
inactive: [1] -9.25% | [2] -14.7% | [3] -6.3% | [4] 26.6% | [5] -14.8% | [6] -6.1%

O=C(c1ccccc1)N1C(=O)c2ccccc21
inactive: [1] -11.1% | [2] 5.75% | [3] -12.8% | [4] -16.3% | [5] 9.5% | [6] -15.5%

CCSC(C(OC(C)=O)C(OC(C)=O)C(COC(C)=O)OC(C)=O)n1cnc2c(=S)nc[nH]c21 (stereo unspecified)
inactive: [1] 6.75% | [2] -0.45% | [3] 9.35% | [4] 18.8% | [5] -1.55% | [6] 1.7%

NCCCc1ccc2oc3ccccc3c2c1
inactive: [1] 23.8% | [2] -14.2% | [3] 13.9% | [4] 15.5% | [5] -22.3% | [6] 24.4%

CCCCCNC(=O)C(C)O (stereo unspecified)
inactive: [1] 5.6% | [2] -8.3% | [3] -9.7% | [4] -30.5% | [5] -2.2% | [6] 14.6%

NC(N)=Nc1ccc(Sc2ccc(N=C(N)N)cc2)cc1
inactive: [1] -15.8% | [2] -35.5% | [3] -16.6% | [4] -19.6% | [5] -4.65% | [6] -26.5%

NCCCC(N)C(=O)O (stereo unspecified)
inactive: [1] -16.9% | [2] -17.4% | [3] -33.5% | [4] -12.7% | [5] -42.6% | [6] -19.7%

COc1ccc(/C(=N\NC(=O)NN)C(c2ccc(OC)cc2)C2(O)C(=O)Nc3c(Cl)cc(Cl)cc32)cc1 (stereo unspecified)
inactive: [1] 6.2% | [2] -7.75% | [3] -57% | [4] -16.8% | [5] 8.6% | [6] -10.2%

CN1c2ccccc2C2=C(c3ccccc3)CC[C@@H](C(=O)N3C4CC5CC[C@@]4(CS3(=O)=O)C5(C)C)[C@@H]21 (stereo partly specified)
inactive: [1] -14.6% | [2] -6.2% | [3] 20.6% | [4] 10% | [5] -8.85% | [6] 31.8%

Oc1ccccc1C=Nc1ccc(N2CCOCC2)cc1
inactive: [1] 2.65% | [2] -3.7% | [3] 10.1% | [4] -4.2% | [5] 2.05% | [6] -2.35%

COc1ccccc1CC(=O)C(O)(C(F)(F)F)C(F)(F)F
inactive: [1] -37.5% | [2] -36.3% | [3] -18.9% | [4] -28.6% | [5] -5.9% | [6] -26.9%

CC(=O)NC1=NCC(CSc2nc3ccccc3s2)S1 (stereo unspecified)
inactive: [1] -8.45% | [2] -14.3% | [3] 5.65% | [4] -26.2% | [5] 9.7% | [6] 4.3%

COC1OC(COC(c2ccccc2)(c2ccccc2)c2ccccc2)C(OS(=O)(=O)c2ccc(C)cc2)C(OC(=O)c2ccccc2)C1OC(=O)c1ccccc1 (stereo unspecified)
inactive: [1] 0.1% | [2] -6.7% | [3] -1.15% | [4] -7.35% | [5] 0.3% | [6] 27.9%

CCOC(=O)C(C)OC(=O)C(C)OC(C)=O (stereo unspecified)
inactive: [1] 4.7% | [2] 23.8% | [3] 17.1% | [4] 9.4% | [5] 1.5% | [6] -7.7%

CCOC1=NC(C)C(C)N1 (stereo unspecified)
inactive: [1] -5.1% | [2] -11.1% | [3] -13.4% | [4] 9.05% | [5] 6.25% | [6] -21.1%

CN(C)CCCN1CCC2(CCC(C(C)(C)C)CC2)CC1
inactive: [1] 40% | [2] -16.1% | [3] -0.3% | [4] -19.1% | [5] -31.2% | [6] 49.8%

CCCCC(C(C)=O)C(=O)CC (stereo unspecified)
inactive: [1] 26.4% | [2] -25% | [3] 8.8% | [4] -23.2% | [5] -20.5% | [6] 13.1%

COC(=O)C[C@H]1CCC2(OCCO2)[C@]1(C)C(=O)OC
inactive: [1] -10.7% | [2] -11.6% | [3] -11.2% | [4] -23.4% | [5] -6.9% | [6] -27.1%

CC(C)=C1C2C=CC1C(CO)C2CO (stereo unspecified)
inactive: [1] 9.8% | [2] -4.4% | [3] -3.95% | [4] -64% | [5] 2.2% | [6] 10.8%

O=C1S/C(=C2\C(=O)N(CN3CCCCC3)c3ccccc32)C(=O)N1CN1CCCCC1
inactive: [1] 26.6% | [2] -13.1% | [3] -3.85% | [4] 4.65% | [5] -1.1% | [6] 31.1%

CC(=O)OC1=C(OC(C)=O)N(S(=O)(=O)c2ccc(C)cc2)CCc2ccccc21
inactive: [1] 31.4% | [2] 20.4% | [3] 36.6% | [4] 26.5% | [5] 6.5% | [6] 36%

Cc1cc[n+](CC(=O)c2ccc(Br)cc2)cc1
inactive: [1] 22.8% | [2] 12.7% | [3] 18.4% | [4] 22.9% | [5] 4.35% | [6] 54.5%

O=C1C(c2ccccc2)=C(O)c2cccc3cccc1c23
inactive: [1] -24.4% | [2] -33.5% | [3] -13% | [4] 13.4% | [5] -3.65% | [6] -57.6%

CCCCCCC(N)=O
inactive: [1] 8.1% | [2] 2.1% | [3] -4.05% | [4] -26.9% | [5] -6.45% | [6] 9.75%

CO/C(=N\N=C\c1cc(OC)ccc1OC)c1ccncc1
inactive: [1] 0.6% | [2] -13.2% | [3] -23.6% | [4] 10.7% | [5] -38.8% | [6] -11.2%

COc1ccc(OC)c(NC(=O)CCC/C(CC(=O)c2ccc(O)c(OC)c2)=N\Nc2ccc([N+](=O)[O-])cc2)c1
inactive: [1] -25.8% | [2] -0.7% | [3] -38.5% | [4] 23.1% | [5] -6% | [6] -25.6%

COc1cc(C2c3cc4c(cc3[C@@H](Nc3ccc(C#N)cc3)C3COC(=O)[C@H]23)OCO4)cc(OC)c1O (stereo partly specified)
active: [1] 87.5% | [2] 89.7% | [3] 89.5% | [4] 85.5% | [5] 89% | [6] 88.3%

C[N+](C)(C)C12CCC(CC1)C1([N+](C)(C)C)CCC2CC1
inactive: [1] 4.2% | [2] 21.4% | [3] 17.2% | [4] -10.2% | [5] 4.45% | [6] 22.1%

O=c1cc(-c2ccccc2)[nH]c2ncccc12
inactive: [1] -37.5% | [2] -48.6% | [3] -37.1% | [4] -9.4% | [5] -19.8% | [6] -65.8%

Source: PubChem BioAssay (NCI)
